Compounds without any hit were thinned out: in the full panel of roughly 83,000, 20% have a hit.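 Each cell line was grown in a 96-well plate and treated with one concentration of compound for 48 hours. Values below 10 were considered active.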 Unmarked numbers belong to inactive results. Activity calls are given as the source filed them.
Legend:
Experiment in all cases: NCI-60 one-dose screen, 48 h (100 = growth as untreated, 0 = no growth, -100 = all killed)
Details in all cases: 10 µM unless noted
DU-145 prostate = test system: DU-145 prostate
K-562 leukemia = test system: K-562 leukemia
MALME-3M melanoma = test system: MALME-3M melanoma
MDA-MB-231 breast = test system: MDA-MB-231 breast
SF-268 CNS = test system: SF-268 CNS
SF-295 CNS = test system: SF-295 CNS
SF-539 CNS = test system: SF-539 CNS
UACC-257 melanoma = test system: UACC-257 melanoma
M14 melanoma = test system: M14 melanoma
HCT-15 colon = test system: HCT-15 colon
HT29 colon = test system: HT29 colon
SNB-75 CNS = test system: SNB-75 CNS
SNB-19 CNS = test system: SNB-19 CNS
U251 CNS = test system: U251 CNS
PC-3 prostate = test system: PC-3 prostate
SK-MEL-5 melanoma = test system: SK-MEL-5 melanoma
UACC-62 melanoma = test system: UACC-62 melanoma
LOX IMVI melanoma = test system: LOX IMVI melanoma
SK-MEL-28 melanoma = test system: SK-MEL-28 melanoma
RXF 393 renal = test system: RXF 393 renal

| Compound | growth (DU-145 prostate) | growth (K-562 leukemia) | growth (MALME-3M melanoma) | growth (MDA-MB-231 breast) | growth (SF-268 CNS) | growth (SF-295 CNS) | growth (SF-539 CNS) | growth (UACC-257 melanoma) | growth (M14 melanoma) | growth (HCT-15 colon) | growth (HT29 colon) | growth (SNB-75 CNS) | growth (SNB-19 CNS) | growth (U251 CNS) | growth (PC-3 prostate) | growth (SK-MEL-5 melanoma) | growth (UACC-62 melanoma) | growth (LOX IMVI melanoma) | growth (SK-MEL-28 melanoma) | growth (RXF 393 renal) [%] |
| --- | --- | --- | --- | --- | --- | --- | --- | --- | --- | --- | --- | --- | --- | --- | --- | --- | --- | --- | --- | --- |
| O=C(NOC1OC(CO)C(O)C(O)C1O)Nc1ccccc1 (configuration not stated) | 108% | 69% | 94.8% | 99.2% | 85.7% | 98.5% | 103% | 107% | 108% | 109% | 105% | 105% | 100% | 102% | 93.2% | 104% | 93.7% | 96.7% | 117% | – |
| COc1cc(NC(C)CCCN2C(=O)c3ccccc3C2=O)c2ncccc2c1OC (configuration not stated) | 104% | 71.3% | 74.1% | 90.2% | 108% | 81.1% | 98.6% | 99.4% | 78.7% | 94.1% | – | – | 94.1% | 107% | 71.3% | 84.3% | 90.1% | 79.2% | 105% | 95 |
| Cc1cn(C2CC(F)C(CO)O2)c(=O)[nH]c1=O (configuration not stated) | 108% | 58.3% | 85.1% | 98.3% | 103% | 76.8% | 107% | 91.8% | 89% | 107% | 98.9% | 81.8% | 90.1% | 96.7% | 93.8% | 74.4% | 81.1% | 97.7% | 105% | – |
| COc1ccc(-c2cnc(-c3ccc(F)cc3)[nH]2)cc1 | 113% | 57.1% | 288% | 100% | 92.6% | 96.6% | 105% | -25.1% (active) | -17.3% (active) | 53.2% | 16.4% | 98.6% | – | 33.3% | – | 101% | – | 6.54% (active) | 110% | – |
| O=C1CN(CCN2CC(=O)NC(=O)C2)CC(=O)N1 | 90.7% | 106% | 94.5% | 102% | 108% | 85.9% | 118% | 104% | 94.8% | 114% | 110% | 76.1% | – | 100% | 89.8% | 87% | 86.5% | 93.7% | 121% | – |
| COc1ccc(/C=C2\CS(=O)(=O)C/C(=C\c3ccc(OC)cc3)C2=O)cc1 | -44.2% (active) | -15.4% (active) | -23% (active) | 8.06% (active) | -24.7% (active) | -14.4% (active) | -54.6% (active) | -80.5% (active) | -78.1% (active) | 2.14% (active) | -51.2% (active) | 60.2% | 3.69% (active) | -3.78% (active) | -33.5% (active) | -91.5% (active) | -64.1% (active) | -26.7% (active) | -23.4% (active) | – |
| CCC(C)Nc1ccc(N)cc1 (configuration not stated) | 32.1% | 3.79% (active) | -15.6% (active) | 4.8% (active) | 47% | 11.4% | 47.5% | -43.1% (active) | 31.9% | 30.5% | 7.64% (active) | 29.8% | 30.6% | 10.3% | 6.03% (active) | -6.02% (active) | 30.3% | 5.41% (active) | – | – |
| CN(C)C(=O)Nc1nc2cc(Cl)c(Cl)cc2[nH]1 | 4.55% (active) | -10% (active) | 47.4% | 46.1% | 36.5% | 9.99% (active) | -24.7% (active) | 17% | -66.9% (active) | 26.1% | 5.63% (active) | 14.7% | 27% | 25.6% | 18.9% | 19% | 23.1% | 47.8% | 73.4% | – |
| NC(CSC(c1ccccc1)(c1ccccc1)c1ccc(F)cc1)C(=O)O (configuration not stated) | -40.3% (active) | -4.92% (active) | 30.6% | -18.6% (active) | 24.4% | 0.119% (active) | -7.79% (active) | -15.2% (active) | -55.4% (active) | 35.3% | 4.36% (active) | -0.679% (active) | 35.3% | 31.5% | 15.8% | 15.2% | 35.5% | 46.4% | 58.8% | – |
| COc1cccc(-c2nc3sccn3c2-c2ccnc(NCCNC(=O)c3ccccc3)n2)c1 | 100% | 67.5% | 26.7% | 83.5% | 92.7% | 85.4% | 97.7% | 69.7% | 40.1% | 81.9% | – | – | 110% | 102% | 79.7% | 55.3% | 24.6% | 54.7% | 64.2% | 86.3 |
| Nc1ncnc2c1ncn2C1OC(COC(c2ccccc2)(c2ccccc2)c2ccccc2)C(O)C1O (configuration not stated) | 73% | 82.3% | 95.5% | 84.5% | 100% | 48.1% | 103% | 108% | 101% | 98.2% | 82.8% | 76.2% | 96.5% | 99.5% | 88.7% | 92.3% | – | 91.4% | 96.2% | – |
| CCCCn1c(-c2cccc(OC)c2)nc2cc(OC)c(OC)cc2c1=O | 93.4% | 77.9% | 252% | 89.2% | 95.4% | 99.5% | 108% | -16.6% (active) | 107% | 103% | 110% | 96.1% | 89.7% | 96.3% | 108% | 97.1% | – | 89.2% | 109% | – |
| CC(NCCC(c1ccccc1)c1ccccc1)c1ccccc1 (configuration not stated) | 89.1% | -44% (active) | 74.1% | 83.8% | 89.2% | 62.2% | 94.7% | 64.4% | 71.8% | 75% | 13.1% | 87.3% | 90.7% | 61.1% | – | 85.8% | 93.3% | 74.6% | 75.5% | – |
| CCOC(=O)C(C)(CSSCC(C)(NC(=O)c1ccc2ccccc2c1)C(=O)OCC)NC(=O)c1ccc2ccccc2c1 (configuration not stated) | 117% | 91.1% | 115% | 114% | 102% | 96.2% | 114% | -17.8% (active) | 114% | 82.2% | 81.2% | 107% | 86% | 94.8% | 108% | 109% | 96.1% | 89% | 132% | – |
| O=C(c1cc(-c2ccc(Cl)cc2)nc2ccccc12)N1N=C(c2ccccc2)CC1c1cc(-c2ccccc2)nn1-c1ccccc1 (configuration not stated) | 82.7% | 63.9% | 86.1% | 93.3% | 62.4% | 64.8% | 82.1% | 95.1% | 65.1% | 56.7% | 98.7% | 69.2% | 77.1% | 63.8% | 71.3% | 78.7% | 79.2% | 57% | 73.3% | – |
| CC(C)(C)NC(C1=CC(C)(C)c2ccccc2C1=O)c1ccccc1 (configuration not stated) | -26.2% (active) | -34.8% (active) | -43% (active) | -1.43% (active) | -11.3% (active) | 37.8% | -40.7% (active) | -59.3% (active) | -41.5% (active) | -58.7% (active) | -60.2% (active) | 16.3% | 25% | -67.7% (active) | -79% (active) | 3.82% (active) | – | -66% (active) | -10.5% (active) | – |
| COc1ccc2c(c1)nnn1c3ncccc3c(N=O)c21 | -56.1% (active) | -75% (active) | -8.37% (active) | -31.2% (active) | -50.4% (active) | 24.2% | -71.2% (active) | -10% (active) | -67.5% (active) | -33.2% (active) | -48.8% (active) | -23.3% (active) | -4.29% (active) | -64.4% (active) | 9.89% (active) | 36% | -76.8% (active) | -59.1% (active) | 16.2% | – |

— PubChem BioAssay (NCI)
